Test systems include SR leukemia; OVCAR-8 ovarian; OVCAR-5 ovarian; OVCAR-4 ovarian; SK-OV-3 ovarian; IGROV1 ovarian; OVCAR-3 ovarian; HS 578T breast; NCI/ADR-RES ovarian.
What all share (assay): NCI-60 one-dose screen, 48 h (100 = growth as untreated, 0 = no growth, -100 = all killed)
What all share (details): 10 µM

The panel holds about 83,000 compounds, 20% with a hit somewhere; the sample as a whole holds those more often.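 For each line, cells grew in 96-well plates with the test compound present at a single concentration for 48 hours.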 Unmarked numbers belong to inactive results. The source made the active and inactive calls. The calls were made as follows: active = growth percent below 10; inactive = the rest.

For 16 compounds, growth results are on record in PubChem BioAssay (NCI).

In the case of `C[C@]12CC[C@H]3[C@@H](CC=C4C[C@@H](O)CC[C@@]43C)[C@@H]1CC[C@@H]2C(=O)C/C=N/O`, the growth with SR leukemia was 91.6%; with OVCAR-8 ovarian, 91.9%; in the assay with OVCAR-5 ovarian, 106%; in the assay with OVCAR-4 ovarian, 83.6%; in the assay on SK-OV-3 ovarian, 97.1%; in the assay on IGROV1 ovarian, 76.7%. The growth in the assay with OVCAR-3 ovarian was 89.8%; with HS 578T breast, 92.5%; in the assay on NCI/ADR-RES ovarian it was 84.4%.

As for `CCOC(=O)c1c(C)n(-c2ccc(Cl)cc2)c2ccc(OC(=O)/C=C/c3ccccc3)cc12`, the growth was 26.7% in the assay with SR leukemia; 88.8% with OVCAR-8 ovarian; 108% with OVCAR-5 ovarian; 81.6% in the assay on OVCAR-4 ovarian; 93.9% with SK-OV-3 ovarian; 88.3% in the assay with IGROV1 ovarian. Moreover, the values for the growth with OVCAR-3 ovarian, in the assay on HS 578T breast and in the assay on NCI/ADR-RES ovarian were 77.7%, 82.6% and 61.7%, respectively.

On to `Fc1ccc(-c2cc(C(Cl)Cl)no2)cc1`, for which the growth was 106% in the assay on SR leukemia; 109% in the assay on OVCAR-8 ovarian; 101% in the assay on OVCAR-5 ovarian; 92.2% with OVCAR-4 ovarian; 112% in the assay with SK-OV-3 ovarian; 106% in the assay on IGROV1 ovarian. Further, the values for the growth in the assay on OVCAR-3 ovarian, in the assay with HS 578T breast and in the assay on NCI/ADR-RES ovarian were 98.2%, 93% and 108%, respectively.

Regarding `O=C(Nc1cccc(F)c1)Nc1cccc(Cl)c1`, the growth is 49.9% in the assay with SR leukemia; 78.6% in the assay on OVCAR-8 ovarian; 94.9% in the assay on OVCAR-5 ovarian; 87.2% in the assay on OVCAR-4 ovarian; 114% in the assay on SK-OV-3 ovarian; 111% in the assay on IGROV1 ovarian. Moreover, the growth was 14.4% with OVCAR-3 ovarian, 97.3% in the assay on HS 578T breast and 89.1% in the assay on NCI/ADR-RES ovarian.

In the case of `O=C(Nc1cccc(Cl)c1)OCC(COC(=O)Nc1cccc(Cl)c1)(COC(=O)Nc1cccc(Cl)c1)[N+](=O)[O-]`, the growth with SR leukemia is 22.4%; with OVCAR-8 ovarian it was 44%; in the assay with OVCAR-5 ovarian, 89.1%; in the assay on OVCAR-4 ovarian it was 30.8%; in the assay on SK-OV-3 ovarian, 64.8%; with IGROV1 ovarian it was 42.3%. Also, the growth in the assay on OVCAR-3 ovarian was 20.6%; in the assay on HS 578T breast, 52.1%; with NCI/ADR-RES ovarian it was 35.4%.

Regarding `COc1ccc(-c2nnc(N3CCN(C(=O)CN4CCN(c5ccc(Cl)cc5)CC4)CC3)nc2-c2ccc(OC)cc2)cc1`, the growth is 54.2% in the assay on SR leukemia; 66.1% with OVCAR-8 ovarian; 114% in the assay with OVCAR-5 ovarian; 61.5% in the assay with OVCAR-4 ovarian; 102% in the assay on SK-OV-3 ovarian; 73.1% in the assay with OVCAR-3 ovarian. In addition, the growth in the assay on HS 578T breast was 72.2%; in the assay with NCI/ADR-RES ovarian, 81.8%.

With `CCOC(=O)c1ccc(N(C=O)CCC(=O)CCl)cc1`, the growth is 5.14% (active) with SR leukemia; 3.69% (active) in the assay with OVCAR-8 ovarian; 4.98% (active) in the assay with OVCAR-5 ovarian; 18.8% with OVCAR-4 ovarian; 30.7% in the assay on SK-OV-3 ovarian; 2.75% (active) in the assay on IGROV1 ovarian. In addition, the growth in the assay on OVCAR-3 ovarian was -5.41% (active); in the assay with HS 578T breast, 33.2%; in the assay on NCI/ADR-RES ovarian it was 21.4%.

Consider `CC(Oc1ccc(Cl)cc1)c1ccccc1` (stereo not given), for which the growth in the assay on SR leukemia is 99.1%; in the assay on OVCAR-8 ovarian, 110%; in the assay with OVCAR-5 ovarian it was 103%; with OVCAR-4 ovarian it was 103%; in the assay with SK-OV-3 ovarian, 103%; with IGROV1 ovarian, 96%. The growth with OVCAR-3 ovarian is 107%; with HS 578T breast, 104%; with NCI/ADR-RES ovarian, 103%.

As for `COc1ccc(-c2ccccc2)cc1C(=O)c1ccc(-c2ccccc2)cc1`, the growth with SR leukemia was 23.8%; with OVCAR-8 ovarian, 93.1%; in the assay with OVCAR-5 ovarian it was 87.8%; in the assay on OVCAR-4 ovarian, 96.3%; in the assay with SK-OV-3 ovarian, 76.6%; with IGROV1 ovarian, 63.5%. The results for the growth in the assay with OVCAR-3 ovarian, in the assay with HS 578T breast and in the assay on NCI/ADR-RES ovarian were 60.9%, 81.5% and 41.2%, respectively.

In the case of `COc1ccc(-c2cc(/C=C/C(=O)c3ccc(N)cc3)[nH]n2)cc1OC`, the growth was 10.3% with SR leukemia; 15.2% in the assay on OVCAR-8 ovarian; 45% with OVCAR-5 ovarian; 24.4% with OVCAR-4 ovarian; 39% with SK-OV-3 ovarian; 29.1% in the assay on IGROV1 ovarian. Further, the growth with OVCAR-3 ovarian was 5.89% (active); in the assay on HS 578T breast it was 1.16% (active); with NCI/ADR-RES ovarian, 78.6%.

For `Cc1nn2c(/C=C3/C(=O)Nc4ccc(Cl)cc43)c(-c3ccccc3)nc2s1`, the growth with SR leukemia was -12.7% (active); in the assay with OVCAR-8 ovarian, 14.6%; in the assay with OVCAR-5 ovarian, 73.6%; in the assay with OVCAR-4 ovarian, -52.3% (active); with SK-OV-3 ovarian, -0.11% (active); in the assay with IGROV1 ovarian, 3.8% (active). In addition, the growth was 9.92% (active) in the assay on OVCAR-3 ovarian, -6.37% (active) in the assay with HS 578T breast and 38.3% in the assay with NCI/ADR-RES ovarian.

Regarding `Cc1ccc(S(=O)(=O)Nc2cccc3[nH]c(C(F)(F)F)nc23)cc1`, the growth in the assay with SR leukemia is 10.8%; with OVCAR-8 ovarian, 31%; in the assay on OVCAR-5 ovarian, 35.3%; with OVCAR-4 ovarian it was 36%; with SK-OV-3 ovarian, 4.74% (active); in the assay on OVCAR-3 ovarian, 4.74% (active). The growth in the assay with HS 578T breast is 24.4%; in the assay on NCI/ADR-RES ovarian, 4.81% (active).

Consider `COc1ccc(-c2nnc(SCC(=O)c3ccccc3)o2)cc1`, for which the growth in the assay on SR leukemia is 100%; with OVCAR-8 ovarian, 109%; with OVCAR-5 ovarian, 100%; with OVCAR-4 ovarian it was 108%; with SK-OV-3 ovarian, 102%; in the assay on OVCAR-3 ovarian, 105%. For the same compound, the values for the growth in the assay on HS 578T breast and with NCI/ADR-RES ovarian were 103% and 91.9%, respectively.

Turning to `COc1ccc(C2CC(c3ccc(-c4ccccc4)cc3)=NN2c2ccc(S(N)(=O)=O)cc2)cc1` (stereo not given), the growth was 80% in the assay on SR leukemia; 70.2% in the assay with OVCAR-8 ovarian; 90% in the assay on OVCAR-5 ovarian; 79.5% in the assay with SK-OV-3 ovarian; 46.3% in the assay with IGROV1 ovarian; 89.9% with OVCAR-3 ovarian. Moreover, the results for the growth in the assay on HS 578T breast and in the assay with NCI/ADR-RES ovarian were 85.5% and 60.7%, respectively.

Consider `NC(=O)C1CCCN(Cc2c[nH]c3ccccc23)C1` (stereo not given), for which the growth with SR leukemia is 96.9%; with OVCAR-8 ovarian, 98.3%; with OVCAR-5 ovarian it was 99.8%; in the assay with OVCAR-4 ovarian, 108%; in the assay on SK-OV-3 ovarian, 100%; in the assay on IGROV1 ovarian, 102%. For the same compound, the growth was 104% in the assay on OVCAR-3 ovarian, 96.6% in the assay with HS 578T breast and 94.8% in the assay on NCI/ADR-RES ovarian.

Take `N#CC1C=Cc2c(ccc3ccccc23)N1C(=O)c1ccccc1` (stereo not given): the growth is 13.9% with SR leukemia; 25.7% in the assay with OVCAR-8 ovarian; 45.4% in the assay on OVCAR-5 ovarian; 45.2% with OVCAR-4 ovarian; 4.99% (active) in the assay on SK-OV-3 ovarian; 26% with IGROV1 ovarian. Besides, the growth in the assay with OVCAR-3 ovarian was -56.5% (active); in the assay on HS 578T breast, -8.86% (active); in the assay with NCI/ADR-RES ovarian, -21.8% (active).
